The values that follow come from publication PMC7862700, “An all-to-all approach to the identification of sequence-specific readers for epigenetic DNA modifications on cytosine”.

Assay in all cases: DAPPL (digital affinity profiling via proximity ligation, sequencing); 10 mM Tris-HCl pH 7.5, 50 mM NaCl, 1 mM DTT, 4% glycerol, room temperature, 30 min; GST-TFs on glutathione beads, 16-mer random dsDNA library, 0.1% formaldehyde crosslink after washing; high values mean tight binding
The target in one experiment is T1, FEV (Homo sapiens, UniProt Q99581 1-238).
T1 sequence: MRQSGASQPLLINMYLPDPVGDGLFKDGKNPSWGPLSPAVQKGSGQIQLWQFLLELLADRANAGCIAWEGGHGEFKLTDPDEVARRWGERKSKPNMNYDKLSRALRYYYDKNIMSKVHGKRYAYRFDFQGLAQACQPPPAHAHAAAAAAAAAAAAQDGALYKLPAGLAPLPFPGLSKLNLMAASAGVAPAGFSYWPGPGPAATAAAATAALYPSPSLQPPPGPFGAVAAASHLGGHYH
The conditions noted are these: protein: recombinant; tags: N-terminal GST; dsDNA, one strand shown. The essentials:
(§1)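 Sequencing on an Illumina NextSeq500 followed washing, crosslinking with 0.1% formaldehyde, proximity ligation (BsaI/T4 ligase, 1 h, 37 °C) and PCR amplification of pools that had been incubated for 30 min at room temperature with 200 nmole of a random double-stranded 16-mer DNA library in Tris/NaCl/DTT/glycerol buffer. Each pool held DNA-barcoded human transcription factors, expressed in yeast as GST fusions and captured on glutathione beads, plus a tag-only sample. Binding signal is a hexamer's read frequency for a factor divided by its frequency in the tag-only sample.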

In a further experiment the target is ETV5 (Homo sapiens, UniProt P41161 1-510). The conditions noted are these: protein: recombinant; tags: N-terminal GST; dsDNA, one strand shown. In short, it runs like this:
as §1

The target of the next experiment is HSF1 (Homo sapiens, UniProt Q00613 1-529). The conditions noted are these: protein: recombinant; tags: N-terminal GST; chain copies: 3; dsDNA, one strand shown. In short, it runs like this:
as §1

In a further experiment the target is T2, SPIC (Homo sapiens, UniProt Q8N5J4 1-248).
T2 sequence: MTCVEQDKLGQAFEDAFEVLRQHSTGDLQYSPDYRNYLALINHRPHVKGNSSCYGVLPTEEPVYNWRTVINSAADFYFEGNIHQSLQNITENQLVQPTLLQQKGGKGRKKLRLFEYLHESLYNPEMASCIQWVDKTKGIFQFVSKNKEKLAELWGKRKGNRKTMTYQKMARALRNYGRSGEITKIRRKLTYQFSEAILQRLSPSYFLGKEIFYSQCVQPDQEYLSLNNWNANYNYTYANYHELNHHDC
The settings on record: protein: recombinant; tags: N-terminal GST; dsDNA, one strand shown. In short, it runs like this:
as §1

The next experiment concerns the target ELF4 (Homo sapiens, UniProt Q99607 1-663). The conditions noted are these: protein: recombinant; tags: N-terminal GST; dsDNA, one strand shown. The essentials: as §1
The next experiment addresses T3, ELK4 (Homo sapiens, UniProt P28324-2 1-405).
T3 sequence: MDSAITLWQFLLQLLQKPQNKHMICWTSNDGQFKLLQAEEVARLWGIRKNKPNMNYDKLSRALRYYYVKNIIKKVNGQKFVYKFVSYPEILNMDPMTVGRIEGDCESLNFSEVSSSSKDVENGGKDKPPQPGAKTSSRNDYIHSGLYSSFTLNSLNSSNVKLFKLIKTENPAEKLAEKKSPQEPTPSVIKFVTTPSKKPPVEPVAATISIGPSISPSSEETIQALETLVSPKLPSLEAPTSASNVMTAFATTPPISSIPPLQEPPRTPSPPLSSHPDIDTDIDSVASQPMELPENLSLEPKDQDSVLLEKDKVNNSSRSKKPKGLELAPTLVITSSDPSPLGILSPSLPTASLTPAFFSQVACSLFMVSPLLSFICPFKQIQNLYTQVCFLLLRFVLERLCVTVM
The settings on record: protein: recombinant; tags: N-terminal GST; dsDNA, one strand shown. The essentials:
as §1

In a further experiment the target is T4, ETV2 (Homo sapiens, UniProt O00321 1-342).
T4 sequence: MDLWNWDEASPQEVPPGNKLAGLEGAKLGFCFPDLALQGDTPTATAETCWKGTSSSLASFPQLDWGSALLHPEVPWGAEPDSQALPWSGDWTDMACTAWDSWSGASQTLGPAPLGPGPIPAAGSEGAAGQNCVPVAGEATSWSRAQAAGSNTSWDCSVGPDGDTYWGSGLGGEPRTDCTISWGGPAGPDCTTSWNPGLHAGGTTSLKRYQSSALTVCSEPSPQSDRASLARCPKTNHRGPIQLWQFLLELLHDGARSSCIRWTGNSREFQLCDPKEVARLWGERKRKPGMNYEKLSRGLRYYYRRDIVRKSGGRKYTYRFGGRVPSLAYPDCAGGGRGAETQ
The conditions noted are these: protein: recombinant; tags: N-terminal GST; dsDNA, one strand shown. In short, it runs like this: as §1

In another experiment the target is T5, ELF3 (Homo sapiens, UniProt P78545 1-371).
T5 sequence: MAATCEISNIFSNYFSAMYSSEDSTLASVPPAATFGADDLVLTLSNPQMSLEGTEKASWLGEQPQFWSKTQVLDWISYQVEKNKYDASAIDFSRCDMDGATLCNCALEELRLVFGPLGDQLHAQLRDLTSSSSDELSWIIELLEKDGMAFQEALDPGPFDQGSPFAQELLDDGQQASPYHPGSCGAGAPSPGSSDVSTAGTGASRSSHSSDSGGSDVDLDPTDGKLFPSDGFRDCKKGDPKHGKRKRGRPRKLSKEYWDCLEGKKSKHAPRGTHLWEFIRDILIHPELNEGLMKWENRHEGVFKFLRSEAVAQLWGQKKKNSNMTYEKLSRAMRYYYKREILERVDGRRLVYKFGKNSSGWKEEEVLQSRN
The settings on record: protein: recombinant; tags: N-terminal GST; dsDNA, one strand shown. In short, it runs like this: as §1

A further experiment concerns the target CRX (Homo sapiens, UniProt O43186 1-299). The conditions noted are these: protein: recombinant; tags: N-terminal GST; dsDNA, one strand shown. In short, it runs like this:
as §1

A further experiment deals with ETV1 (Homo sapiens, UniProt P50549 1-477). The settings on record: protein: recombinant; tags: N-terminal GST; dsDNA, one strand shown. In short, it runs like this:
as §1

For another experiment, the target named is T6, ERF (Homo sapiens, UniProt P50548 1-548).
T6 sequence: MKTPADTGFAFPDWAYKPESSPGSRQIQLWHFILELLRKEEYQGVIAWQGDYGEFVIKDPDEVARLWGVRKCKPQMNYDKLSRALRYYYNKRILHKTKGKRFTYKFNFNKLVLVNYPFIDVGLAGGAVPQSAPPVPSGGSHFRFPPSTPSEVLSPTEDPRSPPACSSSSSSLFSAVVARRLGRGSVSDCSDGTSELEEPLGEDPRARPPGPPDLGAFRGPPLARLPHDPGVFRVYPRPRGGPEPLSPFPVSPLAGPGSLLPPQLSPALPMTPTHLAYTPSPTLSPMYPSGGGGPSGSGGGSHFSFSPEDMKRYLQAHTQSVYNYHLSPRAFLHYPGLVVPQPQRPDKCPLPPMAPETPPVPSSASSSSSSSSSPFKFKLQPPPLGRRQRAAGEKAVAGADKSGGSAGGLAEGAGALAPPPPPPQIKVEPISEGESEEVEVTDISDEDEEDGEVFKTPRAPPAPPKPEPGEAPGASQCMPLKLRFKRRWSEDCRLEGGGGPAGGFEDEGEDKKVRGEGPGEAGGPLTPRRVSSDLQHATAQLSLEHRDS
The settings on record: protein: recombinant; tags: N-terminal GST; dsDNA, one strand shown. In short, it runs like this:
as §1

In a further experiment the target is T7, ETV3L (Homo sapiens, UniProt Q6ZN32 1-361).
T7 sequence: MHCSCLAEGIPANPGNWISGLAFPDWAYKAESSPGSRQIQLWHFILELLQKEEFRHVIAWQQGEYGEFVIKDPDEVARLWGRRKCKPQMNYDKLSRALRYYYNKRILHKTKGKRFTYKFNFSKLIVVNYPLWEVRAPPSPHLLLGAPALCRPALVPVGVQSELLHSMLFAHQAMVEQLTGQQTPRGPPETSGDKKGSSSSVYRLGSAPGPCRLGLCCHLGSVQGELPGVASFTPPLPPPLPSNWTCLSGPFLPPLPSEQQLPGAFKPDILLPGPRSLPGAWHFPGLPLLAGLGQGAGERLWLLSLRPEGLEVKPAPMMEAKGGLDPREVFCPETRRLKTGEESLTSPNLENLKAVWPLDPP
The settings on record: protein: recombinant; tags: N-terminal GST; dsDNA, one strand shown. In short, it runs like this: as §1

The next experiment concerns the target T8, ETS2 (Homo sapiens, UniProt P15036 1-469).
T8 sequence: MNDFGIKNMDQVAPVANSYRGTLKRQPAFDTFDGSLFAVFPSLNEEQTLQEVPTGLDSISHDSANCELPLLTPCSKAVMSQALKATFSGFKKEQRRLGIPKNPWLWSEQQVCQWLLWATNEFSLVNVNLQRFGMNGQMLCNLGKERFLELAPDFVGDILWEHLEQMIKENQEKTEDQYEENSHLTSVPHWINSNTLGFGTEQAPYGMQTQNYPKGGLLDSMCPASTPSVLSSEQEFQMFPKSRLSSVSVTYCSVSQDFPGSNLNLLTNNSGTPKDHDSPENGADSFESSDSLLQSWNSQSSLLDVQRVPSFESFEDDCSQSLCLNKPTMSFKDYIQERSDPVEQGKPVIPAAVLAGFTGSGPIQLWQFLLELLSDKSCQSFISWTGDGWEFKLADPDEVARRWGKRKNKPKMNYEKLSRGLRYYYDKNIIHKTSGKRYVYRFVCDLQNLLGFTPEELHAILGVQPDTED
The settings on record: protein: recombinant; tags: N-terminal GST; dsDNA, one strand shown. In short, it runs like this: as §1

Another experiment deals with T9, SPDEF (Homo sapiens, UniProt O95238 1-335).
T9 sequence: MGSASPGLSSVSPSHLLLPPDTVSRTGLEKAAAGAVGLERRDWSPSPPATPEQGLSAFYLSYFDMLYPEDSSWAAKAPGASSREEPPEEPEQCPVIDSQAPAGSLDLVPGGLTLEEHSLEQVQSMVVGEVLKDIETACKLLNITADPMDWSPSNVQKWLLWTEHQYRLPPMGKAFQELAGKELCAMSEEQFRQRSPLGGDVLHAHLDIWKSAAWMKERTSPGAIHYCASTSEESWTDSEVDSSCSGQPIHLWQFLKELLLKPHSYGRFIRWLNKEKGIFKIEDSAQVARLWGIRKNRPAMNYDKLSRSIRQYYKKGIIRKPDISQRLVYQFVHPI
The conditions noted are these: protein: recombinant; tags: N-terminal GST; dsDNA, one strand shown. The essentials:
as §1

In the next experiment the target is T10, ETV7 (Homo sapiens, UniProt Q9Y603 1-341).
T10 sequence: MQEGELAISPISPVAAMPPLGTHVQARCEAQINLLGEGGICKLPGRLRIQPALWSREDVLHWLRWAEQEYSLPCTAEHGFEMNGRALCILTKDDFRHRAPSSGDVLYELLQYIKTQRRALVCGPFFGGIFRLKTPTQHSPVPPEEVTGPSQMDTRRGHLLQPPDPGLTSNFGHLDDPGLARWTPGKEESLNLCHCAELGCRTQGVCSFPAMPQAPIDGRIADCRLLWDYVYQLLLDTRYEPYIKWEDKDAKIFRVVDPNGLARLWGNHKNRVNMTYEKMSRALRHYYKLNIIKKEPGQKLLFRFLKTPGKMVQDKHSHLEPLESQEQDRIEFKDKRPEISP
The settings on record: protein: recombinant; tags: N-terminal GST; dsDNA, one strand shown. In short, it runs like this:
as §1

A further experiment has as its target T11, ELF5 (Homo sapiens, UniProt Q9UKW6-2 1-255).
T11 sequence: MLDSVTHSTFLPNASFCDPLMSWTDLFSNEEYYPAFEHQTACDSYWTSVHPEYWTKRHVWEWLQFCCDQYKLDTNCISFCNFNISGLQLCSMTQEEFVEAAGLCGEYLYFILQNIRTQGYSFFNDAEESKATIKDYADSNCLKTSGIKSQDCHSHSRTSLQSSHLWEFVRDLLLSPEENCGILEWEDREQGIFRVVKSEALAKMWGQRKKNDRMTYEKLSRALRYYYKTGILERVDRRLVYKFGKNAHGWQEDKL
The settings on record: protein: recombinant; tags: N-terminal GST; dsDNA, one strand shown. The essentials:
as §1

Another experiment has as its target T12, ETV3 (Homo sapiens, UniProt P41162-2 1-143).
T12 sequence: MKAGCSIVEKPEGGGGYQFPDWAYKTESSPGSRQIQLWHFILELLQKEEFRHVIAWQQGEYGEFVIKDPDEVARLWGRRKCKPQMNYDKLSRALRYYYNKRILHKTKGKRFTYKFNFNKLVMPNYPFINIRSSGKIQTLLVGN
The settings on record: protein: recombinant; tags: N-terminal GST; dsDNA, one strand shown. In short, it runs like this:
as §1

A further experiment addresses ETV6 (Homo sapiens, UniProt P41212 1-452). The conditions noted are these: protein: recombinant; tags: N-terminal GST; dsDNA, one strand shown. In short, it runs like this: as §1

ELF4, sequence (Q99607 whole entry): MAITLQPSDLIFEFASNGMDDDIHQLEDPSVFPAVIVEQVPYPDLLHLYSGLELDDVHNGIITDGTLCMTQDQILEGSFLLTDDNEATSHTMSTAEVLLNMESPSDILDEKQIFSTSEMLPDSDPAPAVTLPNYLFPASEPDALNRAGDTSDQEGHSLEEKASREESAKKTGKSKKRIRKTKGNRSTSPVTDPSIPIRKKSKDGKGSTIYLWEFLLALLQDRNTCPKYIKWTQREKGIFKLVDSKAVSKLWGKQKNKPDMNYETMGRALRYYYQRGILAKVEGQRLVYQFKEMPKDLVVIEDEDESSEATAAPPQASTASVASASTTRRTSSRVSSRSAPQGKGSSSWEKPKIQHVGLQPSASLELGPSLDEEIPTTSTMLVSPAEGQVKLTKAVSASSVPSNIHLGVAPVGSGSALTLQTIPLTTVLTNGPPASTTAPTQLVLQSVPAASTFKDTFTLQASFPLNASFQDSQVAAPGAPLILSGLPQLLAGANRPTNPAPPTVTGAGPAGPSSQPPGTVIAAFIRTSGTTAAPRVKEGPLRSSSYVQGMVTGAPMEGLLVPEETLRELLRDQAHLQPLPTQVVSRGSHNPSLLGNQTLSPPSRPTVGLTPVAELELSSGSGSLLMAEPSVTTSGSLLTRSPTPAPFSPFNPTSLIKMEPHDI
ETV1, sequence (P50549 whole entry): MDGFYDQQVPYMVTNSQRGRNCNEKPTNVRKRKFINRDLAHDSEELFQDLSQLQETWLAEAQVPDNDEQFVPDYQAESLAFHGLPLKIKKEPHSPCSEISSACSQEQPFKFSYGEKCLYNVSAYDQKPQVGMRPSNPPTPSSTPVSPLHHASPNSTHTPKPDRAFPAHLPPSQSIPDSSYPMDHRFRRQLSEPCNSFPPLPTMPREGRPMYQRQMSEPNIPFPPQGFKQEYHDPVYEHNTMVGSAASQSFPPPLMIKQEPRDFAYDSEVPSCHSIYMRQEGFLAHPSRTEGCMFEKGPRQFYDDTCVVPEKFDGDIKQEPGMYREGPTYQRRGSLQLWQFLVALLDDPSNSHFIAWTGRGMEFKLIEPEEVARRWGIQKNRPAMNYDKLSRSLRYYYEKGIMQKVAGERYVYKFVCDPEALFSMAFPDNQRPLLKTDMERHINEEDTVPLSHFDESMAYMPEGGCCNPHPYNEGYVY
ETV5, sequence (P41161 whole entry): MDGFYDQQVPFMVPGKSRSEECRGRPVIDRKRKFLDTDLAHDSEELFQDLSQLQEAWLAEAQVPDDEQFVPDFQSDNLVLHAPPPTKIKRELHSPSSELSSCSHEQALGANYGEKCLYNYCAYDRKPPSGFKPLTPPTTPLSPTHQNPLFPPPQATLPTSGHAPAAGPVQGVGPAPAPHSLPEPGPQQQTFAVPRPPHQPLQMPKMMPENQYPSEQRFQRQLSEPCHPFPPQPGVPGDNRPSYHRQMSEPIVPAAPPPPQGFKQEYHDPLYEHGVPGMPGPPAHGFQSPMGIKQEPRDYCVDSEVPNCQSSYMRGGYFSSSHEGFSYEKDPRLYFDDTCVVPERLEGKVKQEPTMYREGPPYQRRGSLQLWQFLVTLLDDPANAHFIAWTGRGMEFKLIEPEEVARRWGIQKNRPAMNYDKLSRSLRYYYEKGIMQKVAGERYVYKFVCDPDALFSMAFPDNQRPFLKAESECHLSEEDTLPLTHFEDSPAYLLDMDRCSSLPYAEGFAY
CRX, sequence (O43186 whole entry): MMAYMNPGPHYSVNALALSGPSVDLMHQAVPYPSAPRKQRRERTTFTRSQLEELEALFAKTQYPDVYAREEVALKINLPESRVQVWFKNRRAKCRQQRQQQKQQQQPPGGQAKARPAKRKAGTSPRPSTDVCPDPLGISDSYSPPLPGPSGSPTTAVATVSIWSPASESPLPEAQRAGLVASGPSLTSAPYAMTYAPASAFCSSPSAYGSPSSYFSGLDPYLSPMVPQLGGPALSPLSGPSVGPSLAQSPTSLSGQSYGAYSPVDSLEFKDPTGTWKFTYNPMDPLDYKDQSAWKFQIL
HSF1, sequence (Q00613 whole entry): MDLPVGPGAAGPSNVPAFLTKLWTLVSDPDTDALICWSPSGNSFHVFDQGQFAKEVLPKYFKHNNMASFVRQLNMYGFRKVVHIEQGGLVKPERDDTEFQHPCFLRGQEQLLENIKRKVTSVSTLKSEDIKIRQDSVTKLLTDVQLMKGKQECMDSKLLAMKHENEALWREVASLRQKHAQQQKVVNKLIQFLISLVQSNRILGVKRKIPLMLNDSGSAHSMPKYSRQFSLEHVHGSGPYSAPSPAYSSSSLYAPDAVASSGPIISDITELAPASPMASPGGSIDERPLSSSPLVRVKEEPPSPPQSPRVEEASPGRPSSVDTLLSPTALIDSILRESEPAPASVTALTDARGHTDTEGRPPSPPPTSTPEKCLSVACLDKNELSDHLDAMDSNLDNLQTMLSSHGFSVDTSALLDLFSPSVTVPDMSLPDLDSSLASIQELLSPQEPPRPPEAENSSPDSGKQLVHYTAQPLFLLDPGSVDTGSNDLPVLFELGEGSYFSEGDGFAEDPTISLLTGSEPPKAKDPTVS
ETV6, sequence (P41212 whole entry): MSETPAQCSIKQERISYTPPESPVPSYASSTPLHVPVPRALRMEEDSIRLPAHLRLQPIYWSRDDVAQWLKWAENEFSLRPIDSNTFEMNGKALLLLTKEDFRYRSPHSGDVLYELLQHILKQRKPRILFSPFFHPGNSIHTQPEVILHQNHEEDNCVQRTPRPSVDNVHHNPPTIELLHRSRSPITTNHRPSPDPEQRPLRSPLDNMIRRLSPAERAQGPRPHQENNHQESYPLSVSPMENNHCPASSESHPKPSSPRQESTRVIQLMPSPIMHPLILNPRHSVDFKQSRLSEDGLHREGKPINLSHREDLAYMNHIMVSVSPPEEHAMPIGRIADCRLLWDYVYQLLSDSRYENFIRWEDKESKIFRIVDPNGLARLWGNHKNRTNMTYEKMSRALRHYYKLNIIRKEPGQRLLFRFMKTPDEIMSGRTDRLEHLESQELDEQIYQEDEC

Regarding ACTTTA, the binding signal was 1.15 fold enrichment (6-mer frequency, TF over GST control) with FEV; 1.21 fold enrichment (6-mer frequency, TF over GST control) in the experiment with ETV5; 1.33 fold enrichment (6-mer frequency, TF over GST control) with HSF1; 1.21 fold enrichment (6-mer frequency, TF over GST control) with SPIC; 1.23 fold enrichment (6-mer frequency, TF over GST control) in the experiment with ELF4; 1.15 fold enrichment (6-mer frequency, TF over GST control) with ELK4. Also, the binding signal in the experiment with ETV2 was 1.26 fold enrichment (6-mer frequency, TF over GST control); in the experiment with ELF3 it was 1.23 fold enrichment (6-mer frequency, TF over GST control); with CRX it was 1.54 fold enrichment (6-mer frequency, TF over GST control); in the experiment with ETV1, 1.21 fold enrichment (6-mer frequency, TF over GST control); with ERF, 1.12 fold enrichment (6-mer frequency, TF over GST control); in the experiment with ETV3L it was 1.26 fold enrichment (6-mer frequency, TF over GST control). The binding signal with ETS2 was 1.25 fold enrichment (6-mer frequency, TF over GST control); with SPDEF, 1.08 fold enrichment (6-mer frequency, TF over GST control); with ETV7, 1.29 fold enrichment (6-mer frequency, TF over GST control); with ELF5, 1.15 fold enrichment (6-mer frequency, TF over GST control); in the experiment with ETV3, 1.19 fold enrichment (6-mer frequency, TF over GST control); in the experiment with ETV6 it was 1.18 fold enrichment (6-mer frequency, TF over GST control).
